PubChem BioAssay (NCATS)
Where “and” joins values, the source holds several entries; their conditions need not be identical. Equal values may be shown once. Results filed as inconclusive are left out. Calls of active or inactive are those of the source. Unless noted, calls follow the shape of the full dose curve.

Tests used:
[1] = target: Lysosomal acid glucosylceramidase (Homo sapiens) (UniProt P04062); assay: Glucocerebrosidase-p2 (AID 348; in the data active = potency below about 10 µM; also: potency is read from the fitted curve at half-maximal effect); conditions: purified GBA, blue fluorogenic substrate, 40 min
Lysosomal acid glucosylceramidase (Homo sapiens), sequence (P04062 whole entry, looked up): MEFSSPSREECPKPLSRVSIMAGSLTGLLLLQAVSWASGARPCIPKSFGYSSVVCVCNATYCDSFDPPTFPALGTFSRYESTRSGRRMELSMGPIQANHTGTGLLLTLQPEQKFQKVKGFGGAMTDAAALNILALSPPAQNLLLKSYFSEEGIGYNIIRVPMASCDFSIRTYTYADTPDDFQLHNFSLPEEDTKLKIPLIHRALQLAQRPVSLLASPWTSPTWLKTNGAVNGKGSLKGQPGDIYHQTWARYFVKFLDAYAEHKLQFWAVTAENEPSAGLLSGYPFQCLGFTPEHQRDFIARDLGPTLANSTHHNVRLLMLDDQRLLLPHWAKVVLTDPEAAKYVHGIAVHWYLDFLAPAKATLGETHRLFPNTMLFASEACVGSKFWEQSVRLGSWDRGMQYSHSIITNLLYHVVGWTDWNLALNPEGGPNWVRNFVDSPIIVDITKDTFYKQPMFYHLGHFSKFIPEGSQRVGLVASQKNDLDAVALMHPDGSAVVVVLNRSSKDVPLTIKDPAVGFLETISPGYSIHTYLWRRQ
Procedure, shortened: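 Normal human glucocerebrosidase (0.2 nM) with blue fluorogenic substrate (80 uM final) in citrate/phosphate pH 5.9 with 10mM sodium taurocholate, 0.01% tween-20; 40 min RT, NaOH/glycine stop; fluorescence Ex 365/Em 440; AC50 from a titration from 0.6 nM upwards.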

[2] = AP1 Signaling Pathway (AID 357; active = well fitted curve in either direction with a large enough effect, not every such curve was filed as active; also: % is scaled to controls: 0 for no effect and ±100 for the full control effect); conditions: ME-180 AP-1-bla reporter, EGF-induced, beta-lactamase ratio, 5 h; series mostly up to 17.2 µM
Procedure, shortened: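 ME-180 cells with beta-lactamase reporter under AP-1 response element, stimulated with EC50 EGF; compounds tested in titration series, 5 h at 37 °C. CCF4 substrate added 2.5 h at room temperature; 460/530 nm emission ratio gave %activity and AC50.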

[3] = target: Cytochrome P450 1A2 (Homo sapiens) (UniProt P05177); assay: p450-cyp1a2 (AID 410); conditions: recombinant CYP1A2, luciferin-ME demethylation, luminescence; series mostly up to 25.6 µM; also: potency is read from the fitted curve at half-maximal effect;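 as to activity change, negative = inhibition: -100% = full effect of reference inhibitor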
Cytochrome P450 1A2 (Homo sapiens), sequence (P05177 whole entry, looked up): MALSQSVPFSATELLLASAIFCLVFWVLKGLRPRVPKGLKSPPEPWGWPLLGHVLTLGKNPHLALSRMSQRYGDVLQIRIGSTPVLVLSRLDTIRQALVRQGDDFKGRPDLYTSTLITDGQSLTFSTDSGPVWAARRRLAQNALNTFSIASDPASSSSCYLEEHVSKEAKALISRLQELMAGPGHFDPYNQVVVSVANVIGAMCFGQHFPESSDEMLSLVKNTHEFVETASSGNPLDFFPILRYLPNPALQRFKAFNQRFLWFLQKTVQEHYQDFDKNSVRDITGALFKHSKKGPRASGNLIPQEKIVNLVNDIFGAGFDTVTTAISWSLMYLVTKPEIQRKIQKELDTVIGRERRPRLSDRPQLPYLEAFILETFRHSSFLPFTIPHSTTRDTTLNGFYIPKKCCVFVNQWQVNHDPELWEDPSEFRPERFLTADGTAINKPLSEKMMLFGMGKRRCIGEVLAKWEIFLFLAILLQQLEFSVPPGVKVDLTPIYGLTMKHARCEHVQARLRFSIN
Procedure, shortened: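 Luminescent demethylation readout: Luciferin-ME (100uM, equal to Km) turned over by 20nM CYP1A2 for 60 min at room temperature after NADPH regeneration addition, following 10 min compound preincubation. Normalization used 57 uM furafylline as full inhibition.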

[4] = NFAT Signaling Pathway (AID 444; active = well fitted curve in either direction with a large enough effect, not every such curve was filed as active;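 also: carbachol stimulus at about its EC50 of 1 µM final; % is scaled to controls: 0 for no effect and ±100 for the full control effect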); conditions: Jurkat NFAT-bla M1, carbachol, beta-lactamase ratio, 5 h; at 7.69 µM (top of the series)
Procedure, shortened: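 Jurkat cells with NFAT-driven β-lactamase reporter and co-expressed M1 receptor, stimulated with carbachol (final 1 uM, ~EC50), compound titration, 5 h at 37 °C. CCF4 loaded 1 h at RT; 460/530 nm ratio gave %activity and AC50.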

[5] = Stat Signaling Pathway (AID 446; active = well fitted curve in either direction with a large enough effect, not every such curve was filed as active;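 also: ME-180 cervical cancer cells given 40 pM IL-6 alongside compound; SIE-controlled beta-lactamase reporter measured as 460/530 nm FRET emission ratio; % is scaled to controls: 0 for no effect and ±100 for the full control effect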); conditions: ME-180 (cervical carcinoma) SIE beta-lactamase reporter, IL-6 stimulated, 5 h; series mostly up to 17.2 µM
Procedure, shortened: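 FRET read-out (405 nm excitation, 460/530 nm emission) of a beta-lactamase reporter under a STAT-inducible element in ME-180 cervical carcinoma cells. Cells with compound receive 40 pM IL-6 for 5 h. Values are normalised to AC90 stimulation and AC90 JAK-inhibitor controls.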

[6] = target: Glucocorticoid receptor (Homo sapiens) (UniProt P04150); assay: GR-EFC Redistribution (AID 451); conditions: CHO-K1 GR-EFC translocation, beta-gal luminescence, 2 h; also: potency is read from the fitted curve at half-maximal effect
Glucocorticoid receptor (Homo sapiens), sequence (P04150 whole entry, looked up, the tested form may be a part): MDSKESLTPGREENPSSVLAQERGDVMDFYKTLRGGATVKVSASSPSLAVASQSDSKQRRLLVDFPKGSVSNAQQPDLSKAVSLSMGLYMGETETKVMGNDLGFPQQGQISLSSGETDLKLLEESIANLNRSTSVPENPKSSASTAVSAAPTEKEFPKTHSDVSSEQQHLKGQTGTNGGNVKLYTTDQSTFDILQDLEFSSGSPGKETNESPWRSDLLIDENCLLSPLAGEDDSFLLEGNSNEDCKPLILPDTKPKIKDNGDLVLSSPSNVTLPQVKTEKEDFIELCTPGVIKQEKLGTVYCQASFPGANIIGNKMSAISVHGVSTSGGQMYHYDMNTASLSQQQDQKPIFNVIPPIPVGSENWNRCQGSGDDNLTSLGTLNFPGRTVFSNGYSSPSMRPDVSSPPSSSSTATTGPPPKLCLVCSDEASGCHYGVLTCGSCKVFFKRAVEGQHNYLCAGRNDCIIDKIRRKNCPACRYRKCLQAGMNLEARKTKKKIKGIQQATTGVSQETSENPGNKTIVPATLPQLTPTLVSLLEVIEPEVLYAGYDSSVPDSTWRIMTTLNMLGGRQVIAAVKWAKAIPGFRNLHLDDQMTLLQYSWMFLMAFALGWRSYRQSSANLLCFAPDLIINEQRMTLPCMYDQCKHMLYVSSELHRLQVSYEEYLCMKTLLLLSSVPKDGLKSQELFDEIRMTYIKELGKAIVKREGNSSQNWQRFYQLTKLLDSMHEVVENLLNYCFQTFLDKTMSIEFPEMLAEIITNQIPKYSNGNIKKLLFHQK
Procedure, shortened: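 CHO-K1 cells expressing nuclear EA and GR-ED fragments of b-gal; compounds titrated up to 46 uM final, 2 h at 37 C. GR nuclear translocation read as complemented b-gal luminescence after 1 h RT detection.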

[7] = target: 3',5'-cyclic-AMP phosphodiesterase 4B (Homo sapiens) (UniProt Q07343); assay: qHTS Assay for Inhibitors of PDE-IV (AID 607; active = well fitted activation curve with a large enough effect in the main read-out, with a control signal flat, not every such curve was filed as active; also: % of control where 0% means no effect); conditions: HEK293 ACTOne CNG channel cells, membrane potential fluorescence; series mostly up to 22.9 µM
3',5'-cyclic-AMP phosphodiesterase 4B (Homo sapiens), sequence (Q07343 whole entry, looked up): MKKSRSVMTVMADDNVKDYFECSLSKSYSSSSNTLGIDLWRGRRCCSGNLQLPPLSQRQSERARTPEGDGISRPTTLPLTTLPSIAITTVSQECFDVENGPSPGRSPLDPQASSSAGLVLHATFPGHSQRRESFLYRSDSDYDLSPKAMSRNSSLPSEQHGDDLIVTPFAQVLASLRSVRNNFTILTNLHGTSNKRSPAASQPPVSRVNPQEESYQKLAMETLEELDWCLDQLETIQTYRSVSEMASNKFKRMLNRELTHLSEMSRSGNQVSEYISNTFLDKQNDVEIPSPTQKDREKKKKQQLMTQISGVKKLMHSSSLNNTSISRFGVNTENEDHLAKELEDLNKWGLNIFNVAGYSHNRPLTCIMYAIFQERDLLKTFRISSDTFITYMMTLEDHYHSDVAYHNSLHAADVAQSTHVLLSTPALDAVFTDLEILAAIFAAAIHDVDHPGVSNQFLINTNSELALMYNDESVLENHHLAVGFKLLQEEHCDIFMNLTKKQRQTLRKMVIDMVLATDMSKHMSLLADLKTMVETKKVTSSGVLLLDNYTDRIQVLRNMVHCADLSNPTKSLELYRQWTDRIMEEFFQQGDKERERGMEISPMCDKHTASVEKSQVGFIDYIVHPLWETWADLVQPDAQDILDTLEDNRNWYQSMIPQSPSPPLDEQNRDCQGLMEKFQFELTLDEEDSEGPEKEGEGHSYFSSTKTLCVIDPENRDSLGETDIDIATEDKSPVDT
Procedure, shortened: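 Cell-based read-out of cAMP via a modified cyclic nucleotide-gated channel and membrane potential dye (535/590 nm) in HEK293 cells expressing PDE4 endogenously. Compounds tested up to 22.9 uM final; 100 uM RO 20-1724 reference.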

[8] = target: Cytochrome P450 3A4 (Homo sapiens) (UniProt P08684); assay: qHTS Assay for Activators of Cytochrome P450 3A4 (AID 885; active = well fitted curve in the direction sought with a large enough effect; an effect the other way counts as inactive or inconclusive; also: nearly all actives have a fitted effect of over 65% in size; also: potency is read from the fitted curve at half-maximal effect); conditions: recombinant CYP3A4, Luciferin-PPXE luminescence, 60 min; series mostly up to 57.1 µM
Cytochrome P450 3A4 (Homo sapiens), sequence (P08684 whole entry, looked up): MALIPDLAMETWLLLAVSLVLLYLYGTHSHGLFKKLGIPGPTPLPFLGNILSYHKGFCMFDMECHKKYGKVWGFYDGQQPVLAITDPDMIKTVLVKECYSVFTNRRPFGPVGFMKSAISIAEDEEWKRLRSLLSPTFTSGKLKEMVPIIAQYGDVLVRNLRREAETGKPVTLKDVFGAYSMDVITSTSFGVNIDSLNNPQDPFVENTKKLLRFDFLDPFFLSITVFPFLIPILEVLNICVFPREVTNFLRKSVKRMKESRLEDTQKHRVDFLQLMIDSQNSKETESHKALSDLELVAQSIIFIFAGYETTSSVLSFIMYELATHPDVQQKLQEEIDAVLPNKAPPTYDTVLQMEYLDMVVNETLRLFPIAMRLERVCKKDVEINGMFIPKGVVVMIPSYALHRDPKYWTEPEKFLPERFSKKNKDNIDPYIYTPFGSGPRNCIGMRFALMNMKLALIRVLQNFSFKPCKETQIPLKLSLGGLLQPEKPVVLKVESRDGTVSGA
Procedure, shortened: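 Luminescent readout of luciferin formed from 25 uM Luciferin-PPXE (KM level) by 20 nM CYP3A4 in 200 mM KPO4, with 60 min NADPH-driven reaction at room temperature after 10 min compound exposure. Ketoconazole (57 uM) defined 100% inhibition.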

[9] = target: Ubiquitin carboxyl-terminal hydrolase 1 (Homo sapiens) (UniProt O94782); assay: Inhibitors of USP1/UAF1: Pilot qHTS (AID 504865; active = well fitted curve in the direction sought with a large enough effect; an effect the other way counts as inactive or inconclusive;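 also: rhodamine fluorescence freed from ubiquitin-rhodamine substrate followed over time; top concentration of the series differs between compounds; % is scaled to controls: 0 for no effect and ±100 for the full control effect; nearly all actives have a fitted effect of over 35% in size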); conditions: purified USP1/UAF1, Ub-rhodamine cleavage fluorescence; series mostly up to 114 µM
Procedure, shortened: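 Enzyme-free wells gave the negative control, while test wells held 1nM USP1/UAF1 preincubated with compound for 15 min at room temperature. Ub-Rho at 150nM final started the reaction, and fluorescence at 480/540 nm was recorded kinetically.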

[10] = qHTS assay for small molecule antagonists of the retinoid-related orphan receptor gamma (ROR-gamma) signaling pathway - cell viability counter screen (AID 720652; active = well fitted curve in the direction sought with a large enough effect in the repeat runs; an effect the other way counts as inactive or inconclusive;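 also: CHO reporter cells with doxycycline-induced ROR-gamma expression; compound exposure lasted 16 hr before ATP read; % is scaled to controls: 0 for no effect and ±100 for the full control effect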); conditions: RORgamma reporter cell line viability counter screen; series mostly up to 92.2 µM
Procedure, shortened: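 Cytotoxicity counter screen: intracellular ATP (CellTiter-Glo luminescence) measured in the doxycycline-induced CHO RORE-luciferase reporter line after 16 hr compound exposure at 37 C, 5% CO2.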

[11] = target: Vitamin D3 receptor (Homo sapiens) (UniProt P11473); assay: qHTS assay for small molecule antagonists of vitamin D receptor signaling (AID 588541); conditions: HEK293T VDR-UAS-bla, beta-lactamase ratio, antagonist mode; series mostly up to 76.7 µM
Vitamin D3 receptor (Homo sapiens), sequence (P11473 whole entry, looked up): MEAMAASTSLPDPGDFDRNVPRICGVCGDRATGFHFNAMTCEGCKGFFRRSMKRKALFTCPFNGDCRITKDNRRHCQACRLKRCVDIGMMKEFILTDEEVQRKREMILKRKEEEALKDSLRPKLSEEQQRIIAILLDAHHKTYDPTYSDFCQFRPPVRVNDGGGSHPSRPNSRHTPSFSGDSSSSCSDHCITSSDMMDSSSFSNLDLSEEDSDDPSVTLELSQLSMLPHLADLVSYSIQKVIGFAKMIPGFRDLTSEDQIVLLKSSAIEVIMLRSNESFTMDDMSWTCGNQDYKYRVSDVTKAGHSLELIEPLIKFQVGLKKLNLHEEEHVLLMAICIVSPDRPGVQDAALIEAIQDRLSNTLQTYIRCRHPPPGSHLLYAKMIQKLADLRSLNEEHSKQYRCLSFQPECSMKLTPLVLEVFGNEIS
Procedure, shortened: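 VDR-UAS-bla HEK293T cells in 2% charcoal-stripped FBS were stimulated with 1-alpha,25-dihydroxyvitamin D3 (3 nM final) plus compound for 16 h at 37 C. The beta-lactamase CCF4 readout was normalized to 50 nM agonist and DMSO, and Hill fits gave IC50.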

[12] = qHTS assay to identify small molecules that stimulate interleukin-8 (IL-8) secretion (AID 651758; active = well fitted activation curve with a large enough effect in the signal ratio; the % refers to the signal ratio; also: 0% is about no effect); conditions: HTRF ratio (665/615); series mostly up to 92.2 µM
Procedure, shortened: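 Compounds are added to THP-1 cells (2000 per well) and left 16 hrs at 37 C. A labeled anti-IL-8 antibody pair is then added, and IL-8 secretion is measured by time-resolved FRET after 1-3 hrs at room temperature.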

[13] = target: Androgen receptor (Homo sapiens) (UniProt P10275); assay: qHTS assay for small molecule agonists of androgen receptor signaling (AID 588515; active = well fitted curve in the direction sought with a large enough effect in the signal ratio, with a control signal flat; the % refers to the signal ratio; also: % is scaled to controls: 0 for no effect and ±100 for the full control effect); conditions: AR-UAS-bla HEK293, beta-lactamase ratio, agonist 16 h; stronger effect = higher value
Androgen receptor (Homo sapiens), sequence (P10275 whole entry, looked up): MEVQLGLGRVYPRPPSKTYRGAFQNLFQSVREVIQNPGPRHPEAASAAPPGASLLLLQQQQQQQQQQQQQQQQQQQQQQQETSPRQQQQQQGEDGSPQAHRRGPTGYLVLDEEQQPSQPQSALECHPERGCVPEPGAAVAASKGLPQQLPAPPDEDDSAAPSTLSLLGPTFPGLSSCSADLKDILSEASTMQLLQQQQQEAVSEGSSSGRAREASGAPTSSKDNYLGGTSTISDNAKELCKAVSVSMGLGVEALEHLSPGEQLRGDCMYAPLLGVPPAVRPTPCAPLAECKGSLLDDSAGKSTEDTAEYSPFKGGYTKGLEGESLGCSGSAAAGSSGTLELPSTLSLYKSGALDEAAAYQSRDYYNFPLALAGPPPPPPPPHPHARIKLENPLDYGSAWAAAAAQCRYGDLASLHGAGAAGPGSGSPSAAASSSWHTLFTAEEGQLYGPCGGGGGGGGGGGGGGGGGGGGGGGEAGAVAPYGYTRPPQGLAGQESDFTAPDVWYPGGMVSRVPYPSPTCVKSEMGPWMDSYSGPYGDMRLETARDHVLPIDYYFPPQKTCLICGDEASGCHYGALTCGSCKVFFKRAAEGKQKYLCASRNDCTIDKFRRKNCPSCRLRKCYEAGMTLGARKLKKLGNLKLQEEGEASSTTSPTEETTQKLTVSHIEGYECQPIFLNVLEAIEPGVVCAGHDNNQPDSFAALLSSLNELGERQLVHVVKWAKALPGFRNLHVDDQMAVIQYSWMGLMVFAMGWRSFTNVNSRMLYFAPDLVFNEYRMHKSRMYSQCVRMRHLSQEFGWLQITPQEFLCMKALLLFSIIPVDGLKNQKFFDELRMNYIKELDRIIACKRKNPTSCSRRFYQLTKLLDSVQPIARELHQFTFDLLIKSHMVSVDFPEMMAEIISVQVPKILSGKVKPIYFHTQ
Procedure, shortened: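 Stimulation of an AR-responsive β-lactamase reporter in GripTite HEK293 cells was measured after 16 h compound exposure at 37 °C, via CCF4 fluorescence after 2 h RT. EC50 from Hill fits, normalized to R1881 at 30 nM.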

[14] = target: Androgen receptor (Homo sapiens) (UniProt P10275); assay: qHTS assay for small molecule antagonists of androgen receptor signaling (AID 588516; active = well fitted curve in the direction sought with a large enough effect in the signal ratio, with a control signal flat, not every such curve was filed as active; the % refers to the signal ratio; also: % is scaled to controls: 0 for no effect and ±100 for the full control effect); conditions: AR-UAS-bla HEK293, beta-lactamase ratio, antagonist mode, 16 h; series mostly up to 76.8 µM
Procedure, shortened: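 Compounds tested in titration against 10 nM R1881 in AR-responsive bla reporter HEK 293 cells; CCF4 fluorescence (460/530 nm) after 16 h exposure gave IC50 and efficacy.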

[15] = Confirmation and Secondary Assay for Modulators of Hemoglobin Beta Chain Splicing at IVS2 654 locus (AID 910; active = well fitted curve in the direction sought with a large enough effect; an effect the other way counts as inactive or inconclusive;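 also: HeLa cells stably carrying EGFP split by mutant beta-globin IVS2-654 intron; % of control where 0% means no effect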); conditions: HeLa EGFP-654 splicing reporter, GFP fluorescence, 48 h; series mostly up to 46.1 µM
Procedure, shortened: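 HeLa cells stably expressing EGFP interrupted by β-globin IVS2-654 intron, seeded overnight in Opti-MEM/2% FCS, then treated 2 days at 37 °C. Restored splicing read as total peak GFP intensity per well by laser scanning cytometry (488 nm excitation, 500–520 nm emission); 500 nM antisense PNA as control.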

[16] = Confirmation and Secondary Assay for Modulators of Hemoglobin Beta Chain Splicing at IVS2 705 locus (AID 930; active = well fitted curve in the direction sought with a large enough effect; an effect the other way counts as inactive or inconclusive;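 also: HeLa cells stably expressing the EGFP-705 splicing reporter; % of control where 0% means no effect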); conditions: HeLa EGFP-705 splicing reporter, GFP fluorescence, 48 h; series mostly up to 46.1 µM
Procedure, shortened: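 HeLa cells stably carrying EGFP interrupted by mutant beta-globin IVS2-705 intron (CMV-driven) were seeded at 500 cells/well, treated next day with compound for 2 days at 37C; corrected splicing restores EGFP, read as total peak GFP intensity per well.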

CN1CC[C@@]2(CCCN(C(=O)Oc3ccccc3)C2)C1
inactive: Potency [1] > 11.4 µM | outcome [2] | Potency [3] | activity change, negative = inhibition [4] 0.664% | outcome [5] | Potency [6] > 46 µM | Potency [7] | Potency [8]

C=C[C@H]1CN2CC[C@H]1C[C@H]2c1[nH]c2ccccc2c1CCO
inactive: Potency [8] | Potency [9]

O=C(Nc1ccccc1)N1CCC2(CC1)CCN(C(=O)Oc1ccccc1)CC2
active: Potency [8] 10 µM
inactive: Potency [1] > 11.4 µM | outcome [2] | Potency [3] | activity change, negative = inhibition [4] 5.23% | Potency [6] > 46 µM | Potency [7]

O=[N+]([O-])c1ccc(Cl)c(Cl)c1
inactive: Potency [10]

N#CCCCl
inactive: outcome [11] | Potency [12]

CC(C)(C)OO
inactive: activation [13] -8.84% | Potency [14] | outcome [11] | Potency [12]

O=C(c1ccco1)N1CCC2(CC1)CN(Cc1ccncc1)C2
inactive: Potency [1] > 11.4 µM | outcome [2] | outcome [5] | Potency [6] > 46 µM | Potency [7]

Brc1ccc(Oc2cc(Br)c(Br)cc2Br)c(Br)c1
inactive: Potency [10]

CC(C)(C#N)O[C@H]1OC(CO)C(O)C(O)C1O (stereo partly specified)
inactive: Potency [15] | Potency [16] | Potency [9]

Cc1nnc2ccc(-c3cccc(C(F)(F)F)c3)nn12
active: Potency [3] 0.0794 µM
inactive: Potency [6] > 46 µM | Potency [7] | Potency [8] | Potency [9]

CC1/C=C/C=C/CC/C=C/C=C/C=C/C=C/C(OC2OC(C)C(O)C(N)C2O)CC2O[C@](O)(CC(O)C(O)CCC(O)CC(O)CC(O)CC(=O)OC(C)C(C)C1O)CC(O)C2C(=O)O (stereo partly specified)
inactive: Potency [15] | Potency [16] | Potency [9]

CC(C)CN1CC[C@@]2(CCCN(C(=O)Oc3ccccc3)C2)C1
inactive: Potency [1] > 11.4 µM | outcome [2] | activity change, negative = inhibition [4] -1.09% | outcome [5] | Potency [6] > 46 µM | Potency [7] | Potency [8]
active: Potency [3] 15.8 µM

Brc1ccccc1
inactive: activation [13] 9.26% and -0.282% | Potency [14] | outcome [11]

O=C=NC1CCCCC1
inactive: outcome [11] | Potency [12] | Potency [10]

CC1CC[C@@]2(NC1)O[C@@H]1C[C@H]3C4CC=C5C[C@@H](O)CC[C@]5(C)C4CC[C@]3(C)[C@H]1[C@@H]2C (stereo partly specified)
inactive: Potency [9]

CCN(CC)c1ccccc1
inactive: activation [13] 12.2% | Potency [14]

O=C(Oc1ccccc1)N1CCC[C@@]2(CCN(Cc3cc(C(F)(F)F)cc(C(F)(F)F)c3)C2)C1
inactive: Potency [1] > 11.4 µM | outcome [5] | Potency [6] > 46 µM
